Source: PubChem BioAssay AID1851 (National Center for Advancing Translational Sciences (NCATS), 2009)
About 5,700 (36%) of roughly 16,000 compounds were called active. About 24% were inconclusive and are not listed. The list shows a part of the results. Unmarked numbers belong to inactive results. Calls follow the shape of the dose curve; as a rule, active = well fitted curve in the direction sought with a large enough effect; inconclusive = small, poorly fitted or top-dose-only effect, or effect the other way; inactive = no such curve, though single readings can be large or run the other way.

molecular target: Cytochrome P450 1A2 (Homo sapiens) (UniProt P05177); assay: Cytochrome panel assay with activity outcomes; details: recombinant CYP, pro-luciferin dealkylation, luminescence, p450-cyp1a2; series mostly up to 57.1 µM; activity, negative = inhibition: at the top concentration
% is scaled to controls: 0 for no effect and ±100 for the full control effect.

Chain of Cytochrome P450 1A2 (Homo sapiens) (P05177 whole entry, looked up): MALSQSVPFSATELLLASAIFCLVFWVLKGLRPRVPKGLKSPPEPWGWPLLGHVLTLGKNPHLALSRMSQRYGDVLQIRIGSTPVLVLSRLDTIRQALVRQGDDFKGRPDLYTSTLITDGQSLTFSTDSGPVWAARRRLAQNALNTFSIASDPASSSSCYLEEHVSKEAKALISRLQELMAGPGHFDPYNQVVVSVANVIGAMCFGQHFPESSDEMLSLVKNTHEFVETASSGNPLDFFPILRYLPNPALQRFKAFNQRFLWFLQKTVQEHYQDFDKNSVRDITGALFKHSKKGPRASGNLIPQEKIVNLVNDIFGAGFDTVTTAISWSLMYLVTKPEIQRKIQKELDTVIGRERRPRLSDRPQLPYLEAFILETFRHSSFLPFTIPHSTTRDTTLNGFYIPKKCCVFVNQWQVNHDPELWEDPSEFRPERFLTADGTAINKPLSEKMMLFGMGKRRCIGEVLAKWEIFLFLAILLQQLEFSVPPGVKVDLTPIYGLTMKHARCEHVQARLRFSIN

Row | Structure (SMILES) | AC50 | activity, negative = inhibition
1 | Cn1c(C(=O)NCC2CCCO2)cc2c(=O)n3ccccc3nc21 (centres undefined) | 2.24 µM (active) | 
2 | O=C(O)c1ccc(C(=O)Nc2cccc3ccccc23)c(C(=O)O)c1 |  | -6.15% [at 2.29 µM]
3 | CCn1c(SCC(=O)Nc2ccc3c(c2)OCCO3)nc2c(c1=O)SC(C)C2 (centres undefined) | 12.6 µM (active) | 
4 | CC(=O)Nc1ccc(N2C(=O)CSC2c2c(F)cccc2Cl)cc1 (centres undefined) |  | -0.57%
5 | Cc1cc(C(F)F)n2nc(C(=O)Nc3cccnc3Cl)nc2n1 |  | -20%
6 | CCOc1ccc(N(C(=O)/C=C/C(=O)Nc2cc(C)on2)C(C(=O)NC2CCCC2)c2ccccc2C)cc1 (centres undefined) |  | -14.5%
7 | Cc1ccccc1-c1ccc2ncnc(N3CCNCC3)c2c1 | 3.16 µM (active) | 
8 | Cc1cc(Cl)ccc1Oc1ncnc2oc(-c3ccccc3)cc12 | 3.16 µM (active) | 
9 | CN1CCN(c2ncc3ncc(=O)n(C[C@H]4CCCO4)c3n2)CC1 | 10 µM (active) | 
10 | Cc1ccc(CCN2CC(C(=O)NCCN3CCOCC3)CC2=O)cc1 (centres undefined) |  | -19.1%
11 | CC(=O)OC[C@@H]1O[C@@H](O/N=C2/C[C@@H](O)[C@@H](O)[C@@H]3[C@@H]4C(=O)N([C@@H](C)c5ccccc5)C(=O)[C@H]4CC[C@H]23)[C@H](OC(C)=O)[C@H](OC(C)=O)[C@@H]1OC(C)=O |  | 3.02% [at 11.4 µM]
12 | Clc1ccc(Cn2c(-c3cccnc3Cl)nc3ccccc32)c(Cl)c1 | 12.6 µM (active) | 
13 | CO[C@H]1COC(=O)C/C=C\[C@@H](C)COC(=O)[C@@H](C)NC(=O)C/C=C\[C@@H]1C |  | -10.1% [at 11.4 µM]
14 | Cc1cccc(-c2nsc(SCC(=O)Nc3nccs3)n2)c1 | 0.251 µM (active) | 
15 | Cc1ccc(NC(=O)c2cc(N3C(=O)C4CC=CCC4C3=O)ccc2N2CCOCC2)cc1Cl (centres undefined) | 6.31 µM (active) | 
16 | O=C1/C(=C\c2ccc(Br)o2)SC(=Nc2ccccc2)N1c1ccccc1 | 0.126 µM (active) | 
17 | CO[C@@H]1COC(=O)C/C=C\[C@@H](C)[C@H](OC)COC(=O)[C@H](COCc2ccccc2)NC(=O)C/C=C\[C@H]1C |  | -0.402% [at 11.4 µM]
18 | CCCC[C@H]1C[C@@H]1[C@@H]1N(P(=O)(c2ccccc2)c2ccccc2)C[C@@](O)(c2ccccc2)CC12CC2 |  | -2%
19 | CCC(=O)O[C@@]1(C(=O)SCF)[C@@H](C)C[C@H]2[C@@H]3C[C@@H](F)C4=CC(=O)C=C[C@@]4(C)[C@]3(F)[C@@H](O)C[C@]21C |  | -18.3% [at 25.6 µM]
20 | CC(=O)[C@H]1CC[C@H]2[C@@H]3C=CC4=CC(=O)CC[C@@]4(C)[C@H]3CC[C@]12C |  | -8.55% [at 25.6 µM]

Row | Structure (SMILES) | AC50 | activity, negative = inhibition
21 | COc1ccc(S(=O)(=O)N(CC(=O)N2CCCC2)Cc2ccccc2)cc1 |  | 2.54%
22 | CCC(C)NS(=O)(=O)c1ccc(NC(=O)CCC2CCCCC2)cc1 (centres undefined) |  | -1.87%
23 | OC(CN1CCCCC1)CN1CCCCC1 |  | -1%
24 | C/C(=N\N=C(c1ccccc1)c1ccccc1)c1cccs1 | 1.41 µM (active) | 
25 | CCc1c(C)nc(N)n2c(SCC(=O)Nc3ccccc3)nnc12 |  | -17.2%
26 | CCOC(=O)CNc1c(-c2ccccc2)nc2ccc(Cl)cn12 | 1.58 µM (active) | 
27 | O=C(N/N=C\c1cn(-c2ccccc2)nc1-c1ccccc1)c1ccc(Br)o1 | 3.55 µM (active) | 
28 | O=C(O)C(Cc1ccccc1-c1ccccc1)C(=O)O |  | -6.71% [at 11.4 µM]
29 | O=C1OC(OC2CCCCC2)(c2ccccc2)c2ccccc21 (centres undefined) |  | -10.7%
30 | CN(C)Cc1ccccc1-c1cncnc1NCc1cccs1 | 25.1 µM (active) | 
31 | CC(C)=NO[C@@H](C)c1cc(-c2c(C)cc(C)cc2C)no1 |  | -3.7% [at 11.4 µM]
32 | CCOC(=O)c1cc2c(=O)n3ccccc3nc2n(CCOC)c1=NC(=O)C(C)(C)C | 3.16 µM (active) | 
33 | O=C(OCC#CCSc1nnc(-c2cccc3ccccc23)o1)c1ccco1 | 0.398 µM (active) | 
34 | COC(=O)C1=C(NC(=O)c2cccs2)CCS1 | 2.51 µM (active) | 
35 | NCCSCCc1ccccc1 | 5.01 µM (active) | 
36 | CCn1cnc2sc(C(=O)N3CCN(c4ccc(OC)cc4)CC3)c(C)c2c1=O |  | 2.44%
37 | O=c1c(-c2cccs2)nc2cnc(N3CCNCC3)nc2n1C1CC1 | 2 µM (active) | 
38 | CCCc1ccc(-c2cc(C(=O)NN3CCOCC3)c3ccccc3n2)cc1 | inactive | 
39 | CCOC(=O)CCN1C(=O)[C@H]2[C@H]3[C@H](O)[C@H](O)C/C(=N/OC/C=C(\C)CCC=C(C)C)[C@H]3CC[C@@H]2C1=O |  | 1.64% [at 11.4 µM]
40 | CCN=C1NN=C(c2ccc(C)cc2)CS1 | 20 µM (active) | 

Row | Structure (SMILES) | AC50 | activity, negative = inhibition
41 | COCCn1c(=O)c(-c2cccc(F)c2)nc2cncnc21 | 2 µM (active) | 
42 | CN(c1ccccc1)c1nc(-n2ccnc2)nc(-n2ccnc2)n1 | 0.158 µM (active) | 
43 | Clc1ccccc1NN(Cc1ccncc1)c1ccccc1Cl | 5.01 µM (active) | 
44 | O=C(NCC(c1cccs1)N1CCOCC1)c1ccco1 (centres undefined) |  | -7.7%
45 | C[C@@]12CCC(=O)C=C1CC[C@@H]1[C@@H]2[C@H](O)C[C@]2(C)[C@@H]1CC[C@]2(O)C(=O)COC(=O)CCC(=O)O |  | 1.05%
46 | Cc1cccc2c1OCC/C2=N\NC(=O)COc1ccccc1 | 2.51 µM (active) | 
47 | COC(=O)C1CSC(C(=O)OC)N1C(=O)Nc1c(C)cccc1C (centres undefined) |  | -18.8%
48 | CS(=O)(=O)N1CCC[C@@]2(CCN(Cc3nccs3)C2)C1 |  | 3.08%
49 | O=C(CCCn1c(=S)[nH]c2cc3c(cc2c1=O)OCO3)N1CCN(c2ncccn2)CC1 | 12.6 µM (active) | 
50 | COc1ccc(CC(=S)N2CCOCC2)cc1OC |  | 0.556%
51 | CC(=O)N[C@@H](CC(=O)O)C(=O)O |  | -4.66% [at 25.6 µM]
52 | CCC(=O)Nc1ccc(/C(C)=N\NS(=O)(=O)c2ccc(C)cc2)cc1 | 25.1 µM (active) | 
53 | O=S(=O)(c1ccccc1)N1CCC[C@@]2(CCN(C(c3ccccc3)c3ccccc3)C2)C1 |  | -16.8%
54 | CCCCc1cc2ccccc2c(OCCN(C)C)n1 | 0.0794 µM (active) | 
55 | COc1cccc(Cn2c(=O)c(CCc3ccccc3)nc3cnc(N(C)C)nc32)c1 | 15.8 µM (active) | 
56 | COc1ccc(OC)c(NC(=O)C(CC(=O)O)NCc2ccco2)c1 (centres undefined) |  | -20.7%
57 | Cc1nc2c(ccc3nc(NC(=O)c4ccc5c(c4)OCCO5)sc32)s1 | 3.16 µM (active) | 
58 | COC(=O)[C@@]1(Cc2ccc(F)cc2)[C@@H]2[C@@H](CC(=O)[C@H]2CC(=O)C(=O)N(C)C)CN1C(=O)c1ccccc1 |  | -11.5%
59 | CCCOc1ccc(C(=O)NC(=S)Nc2nc3ccc(C)cc3s2)cc1 |  | -9.82%
